Laboratory results taken from PubChem BioAssay AID624169 (The Scripps Research Institute Molecular Screening Center, 2012).
“And” between values parts separate entries of the source, which are not always exact repeats. Identical values can stand only once. About 2,400 (0.67%) of roughly 360,000 compounds were called active. The sample holds actives, similar compounds and a random draw of the others, so the mix is not that of the screen. A number with no mark means an inactive call.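 The calls were made as follows: active = activation above a run cutoff, the mean activation of all tested compounds plus 3 SD (cut at about 14% in these data); inactive = the rest.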

These compounds were tested against 5-hydroxytryptamine receptor 2A (Mus musculus) (UniProt P35363) (assay: mouse Htr2a agonists via beta-arrestin recruitment, primary screen, cell-based, luminescence (AID 624169;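 also: 0% = plate median of compound wells and 100% = 30 µM serotonin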)). Conditions: CHO-K1 mHTR2A beta-arrestin complementation, at 7.6 µM, active compounds read high, percent of 30 µM serotonin response.
Chain of 5-hydroxytryptamine receptor 2A (Mus musculus) (P35363 whole entry, looked up): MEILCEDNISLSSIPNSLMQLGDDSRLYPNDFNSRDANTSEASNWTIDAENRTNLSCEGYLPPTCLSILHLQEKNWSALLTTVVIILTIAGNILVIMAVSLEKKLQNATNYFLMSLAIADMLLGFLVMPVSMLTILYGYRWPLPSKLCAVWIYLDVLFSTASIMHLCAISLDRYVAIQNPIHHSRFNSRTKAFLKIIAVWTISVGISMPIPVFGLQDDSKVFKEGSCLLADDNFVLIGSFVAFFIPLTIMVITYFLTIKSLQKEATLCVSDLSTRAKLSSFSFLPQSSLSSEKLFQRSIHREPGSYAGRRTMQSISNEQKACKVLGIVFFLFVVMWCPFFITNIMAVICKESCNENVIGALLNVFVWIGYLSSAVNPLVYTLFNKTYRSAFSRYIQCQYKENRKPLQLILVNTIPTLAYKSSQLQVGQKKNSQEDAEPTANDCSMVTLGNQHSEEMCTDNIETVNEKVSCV

Compound | activation
Cc1ccc2nc(-c3ccncc3)cc(C(=O)Nc3ccncc3)c2c1 | 14.5% (active)
Cc1cc(C(=O)NNS(=O)(=O)c2ccccc2C(F)(F)F)nn1C(C)(C)C | -0.74%
O=C(COC(=O)c1cc(S(=O)(=O)N2CCOCC2)ccc1F)NC1CC1 | 20.8% (active)
CC(C)(C)Oc1ccccc1Nc1nc(NCCO)nc(N2CCCC2)n1 | 23.9% (active)
Cc1cc([N+](=O)[O-])c(NC2CCCCC2)c([N+](=O)[O-])c1 | 0.25%
Cc1cc(NC(=O)CSCc2ccccc2C)no1 | -1.07%
Cc1[nH]c2ccccc2c1CCN(Cc1cccs1)C(=S)NC(C)(C)C | 24.1% (active)
Cc1nc2ccccc2nc1CC(O)(c1ccccc1)c1ccccc1 | 1.95%
O=C(O)Cc1csc(-c2cccc(Oc3ccccc3)c2)n1 | 5.47% and 2.04%
CCCCn1nc(C(=O)Nc2cccc(C(=O)NC3CC3)c2)c2ccccc2c1=O | 2.3%
CCS(=O)(=O)Nc1ccc(C2=NN(S(=O)(=O)c3ccc(F)cc3)C(c3ccco3)C2)cc1 (stereo unspecified) | -6.66%
Cc1cc(C)cc(NC(=O)COc2coc(CN3CCN(c4ccccc4)CC3)cc2=O)c1 | 6.93%
C[C@H](O)[C@@H]1C(=O)N2CCc3ccc(N4CCOCC4)cc3[C@@H]2C[C@@H]1N(C)C(=O)C(C)(C)C | 9.06%
CS(=O)(=O)c1ccc(Cl)c(NC(=O)COC(=O)c2cccc(S(=O)(=O)N3CCCC3)c2)c1 | -2.1%
CC(C)Oc1ccccc1C(=O)NC(CO)C(=O)O (stereo unspecified) | 21.6% (active)
COC(=O)Cn1nc(-c2ccccc2)c2cc(Cl)ccc21 | 18.3% (active)
Cc1cc(O)c(C2(O)C(=O)Nc3ccccc32)cc1C (stereo unspecified) | -4.53%
Cc1cc(C)n(S(=O)(=O)c2cccc([N+](=O)[O-])c2)n1 | 18.4% (active)
O=C(Cc1ccccc1Cl)N1CCOCC1 | -3.57%
COc1ccc(/C=N/Nc2ccccc2C(=O)O)cc1 | 15.9% (active)
O=C(O)CN(Cc1ccco1)S(=O)(=O)c1ccc(F)cc1 | -0.4%
O=C(CCC(=O)N1CCN(S(=O)(=O)c2ccc(Cl)cc2)CC1)NCc1cccc(C(F)(F)F)c1 | -0.98%
CSc1ncnc2c1ncn2CCCNCC(C)c1ccccc1 (stereo unspecified) | -3.42%

Compound | activation
CCOC(=O)c1cc(-c2sc(NC(=O)c3ccccc3)nc2C)n(CCO)n1 | -1.86%
CCc1ccc(N2CC(C(=O)Nc3ccc(S(=O)(=O)Nc4nccs4)cc3)CC2=O)cc1 (stereo unspecified) | -3.72%
Cc1cccnc1C(NC(=O)C1CCN(Cc2ccc(Cl)c(Cl)c2)CC1)c1ccc(Cl)cc1 (stereo unspecified) | 16.4% (active)
COc1ccc(CNC(=O)c2ccc(NS(=O)(=O)c3ccc4[nH]c(=O)[nH]c4c3)cc2)cc1OC | 16.1% (active)
NC(=O)c1ccc(CN2CCC(Cc3ccccc3)CC2)cc1 | -5.52%
OC(COc1ccc(F)cc1Cl)CN1CCc2ccccc2C1 (stereo unspecified) | -18.7%
CCCCN(C(=O)c1ccc(C)o1)c1c(N)n(CCCC)c(=O)[nH]c1=O | -12.3%
Cc1cc(OCCCC(=O)NCCN2C(=O)S/C(=C\c3cccnc3)C2=O)ccc1Cl | 8.37%
CC(C)Cc1oc(C(=O)O)cc1CN | -1.78%
C=C(C)C(=O)Nc1cccc(C2=NOC3(C2)C[C@H](C(N)=O)N(C(=O)C(c2ccccc2)c2ccccc2)C3)c1 (stereo partly specified) | 5.68%
Cc1ccc(OCc2nnc(NC(=O)OCC(C)C)s2)cc1 | -4.72%
N#Cc1c(NC(=O)C2CCCO2)sc2c1CCCCC2 (stereo unspecified) | 0.23%
Cc1ccc(C(=O)OCC(=O)N2CCCCCC2)cc1S(=O)(=O)N1CCOCC1 | 4.82%
COc1ccccc1Nc1nnc(SC(C)C(=O)NC2CC2)s1 (stereo unspecified) | 14.8% (active)
Cc1ccc(S(=O)(=O)N2CCN(c3ncnc4ccccc34)CC2)cc1 | 16.6% (active)
Cc1ccc(C)c(NC(=O)C(c2ccccc2)N2CCN(CC(=O)NC3CC3)CC2)c1 (stereo unspecified) | 1.96%
O=C(O)C1CC=CCC1C(=O)NCCc1ccccc1 (stereo unspecified) | 7.31%
COc1ccccc1C(=O)NC(CCSC)C(=O)N1CCN(C(C)=O)CC1 (stereo unspecified) | -3.47%
COc1ccc(NC(=O)C(NC(C)=O)C(=O)NCc2ccccc2Cl)cc1 (stereo unspecified) | -1.72%
COC(=O)c1ccc(S(=O)(=O)NCc2ccccc2)n1C | -2.3%
Cc1ccc(S(=O)(=O)NCc2ccc(C(=O)NC3CCC(C)CC3)cc2)cc1 (stereo unspecified) | -3.68%
CCOc1ccc(/C(O)=C2\C(=O)C(=O)N(c3ccc(OC)cc3)C2c2ccccc2[N+](=O)[O-])cc1 (stereo unspecified) | 23.9% (active)
COc1ccccc1-c1nn(Cc2ccccc2)cc1C(=O)N1CCN(c2ncccn2)CC1 | 11.3%

Compound | activation
O=c1[nH]nc(Cc2ccccn2)c2ccccc12 | 2.3%
COc1ccc2[nH]cc(CCN3C(=O)c4ccc(C(=O)O)cc4C3=O)c2c1 | 19.3% (active)
O=C(COC(=O)c1ccc(S(=O)(=O)N2CCc3ccccc3C2)cc1)NC(=O)NCc1ccco1 | -5.24%
CCCCN(C(=O)COc1ccc(NC(C)=O)cc1)C1CCS(=O)(=O)C1 (stereo unspecified) | -2.25%
N#CC1=C(SCc2ccc(C#N)cc2)N=C(N)C(c2nc(-c3ccccc3)cs2)C12CCCCC2 (stereo unspecified) | -0.07%
O=C(NCc1ccccc1)c1ccc(CNc2c(N3CCCC3)c(=O)c2=O)cc1 | -2.51%
COc1ccc(C(=O)C[n+]2ccc(C)cc2)cc1 | -0.16%
COCCCN1C(=O)c2ccc(C(=O)Nc3ccc(OC)cc3OC)cc2C1=O | 12.7%
Cc1cc(C(=O)OCC(=O)N2C(C)CCCC2C)c2ccccc2n1 (stereo unspecified) | 5%
Brc1cc(Br)c(Oc2cc(Br)c(Br)cc2Br)cc1Br | 4.05%
CCOc1cc(CN2CCCC(CO)(Cc3ccc(F)cc3F)C2)ccc1OC (stereo unspecified) | -5.38%
COc1ccc(C(=O)c2c(C)oc3cc([N+](=O)[O-])c(O)c([N+](=O)[O-])c23)cc1 | -5.67%
Cc1cccc(N2CC(C)Cn3c2nc2c3c(=O)n(CC(=O)OCc3ccccc3)c(=O)n2C)c1 (stereo unspecified) | 0.76%
O=C(NCc1ccco1)c1cnn2c(C(F)(F)F)cc(-c3ccco3)nc12 | 0.02%
O=C(CN1C(=O)NC2(CCCCCC2)C1=O)Nc1ccc([N+](=O)[O-])cc1 | -2.54%
CC(=O)NS(=O)(=O)c1ccc(NC(=O)C2C3C=CC(C3)C2C(=O)O)cc1 (stereo unspecified) | 2.61%
O=C(C[C@H]1C[C@@H]2c3cc(NC(=O)C4CCC4)ccc3O[C@@H]2[C@H](CO)O1)NC1CCCCC1 | -0.85%
C=C1C(=O)OC2C1CCC(C)=CCCC1(C)OC21 (stereo unspecified) | 17.6% (active)
C/C(CC(=O)NCc1ccc(Cl)cc1)=N\NC(=O)COc1ccc(C)cc1Br | -5.06%
O=C1CC(c2cccc(Cl)c2)CC(O)=C1C=Nc1ccccc1 (stereo unspecified) | 20.8% (active)
Cn1c2c(c(=O)n(C)c1=O)C(c1cccc([N+](=O)[O-])c1)Nc1ccccc1O2 (stereo unspecified) | -3.64%
CC(C)c1nnc(NC(=O)CCC(=O)N2CCN(c3cccc(Cl)c3)CC2)s1 | 10.8%
CCCNC(=O)CCn1nc(-c2ccccc2)c2ccccc2c1=O | 5.25%

Compound | activation
COC(=O)c1ccc(CN2C(=O)C(Cc3ccccc3)ON=C2c2ncccc2C)o1 (stereo unspecified) | 0.18%
Cc1cc(C=O)c(C)n1-c1ccc(NC2CCCCC2)c([N+](=O)[O-])c1 | 3.39%
CCCCN1CC(N2CCN(Cc3cccc(C)c3)CC2)CS1(=O)=O (stereo unspecified) | 12.1%
COc1ccc(C)cc1N(C(=O)Cn1nnc(-c2ccc(C)o2)n1)C(C(=O)NC1CCCC1)c1ccncc1 (stereo unspecified) | -2.27%
CCc1ccccc1NC(=O)CCOc1ccccc1 | 1.35%
O=C1CCc2cc(S(=O)(=O)N3CCC(C(=O)NCc4ccccc4Cl)CC3)ccc2N1 | 19.6% (active)
COc1ccc(NC(=O)COC(=O)c2ccncc2)c(OC)c1 | -1.11%
CCCCNS(=O)(=O)c1ccc2nc(SCC(=O)Nc3cc(C)cc(C)c3)[nH]c2c1 | 12.2%
O=C1CCCC(O)=C1C=NCCc1ccccc1 | 2.15%
Cn1c2c(c(=O)n(C)c1=O)C(c1ccc(O)cc1)Nc1ccccc1O2 (stereo unspecified) | 27% (active)
Cc1cc([N+](=O)[O-])ccc1NC1CCCC1 | 15.6% (active)
Cc1ccc(C)c(S(=O)(=O)N2CCN(c3ncnc4sccc34)CC2)c1 | 4.9%
Cc1ccc(C(=O)N/C(=C/c2cccs2)C(=O)NCC2CCCO2)cc1 (stereo unspecified) | 6.31%
CCOC(=O)c1ccc(NC(=O)Cn2cnc3cc(C)c(C)cc32)cc1 | 17.4% (active)
CNc1ccc(SC#N)cc1 | 8.45%
CC(=O)NCC(=O)N(C)C(C(=O)Nc1ccc2c(c1)OCCO2)c1ccccc1 (stereo unspecified) | 1.2%
Cc1cccc(NC(=O)c2cc(S(=O)(=O)N3CCC4(CC3)OCCO4)ccc2F)c1 | -2.45%
O=C(c1ccc2ccccc2n1)N1CCN(c2ccccc2Cl)CC1 | 7.25%
Cc1ccc2nc(-c3ccncc3)cc(C(=O)Nc3ccc(OC(F)F)cc3)c2c1 | -2.82%
O=C(OCCOc1ccccc1F)c1cc(S(=O)(=O)N2CCOCC2)ccc1F | -6.59%
COC(=O)c1ccc2nc(-c3cccc(Br)c3)c(Cc3ccc(OC)cc3C)n2c1 | -0.25%
O=C(COC(=O)CNC(=O)C1CCCCC1)NCc1ccccc1 | 4.87%
